High-throughput results (PubChem BioAssay)
Hits are enriched below; roughly 6% of the tested compounds scored in any of these assays.
D1 antag – blocks dopamine activation of the human D1 receptor | 360,000 tested, 3.2% active | activity change, negative = inhibition, % at 10 µM | P21728 | HEK293 TREx D1 cells, calcium flux, dopamine EC80; hits give low values; in the data active means activity change below about -30%
Target sequence (P21728 whole entry, looked up): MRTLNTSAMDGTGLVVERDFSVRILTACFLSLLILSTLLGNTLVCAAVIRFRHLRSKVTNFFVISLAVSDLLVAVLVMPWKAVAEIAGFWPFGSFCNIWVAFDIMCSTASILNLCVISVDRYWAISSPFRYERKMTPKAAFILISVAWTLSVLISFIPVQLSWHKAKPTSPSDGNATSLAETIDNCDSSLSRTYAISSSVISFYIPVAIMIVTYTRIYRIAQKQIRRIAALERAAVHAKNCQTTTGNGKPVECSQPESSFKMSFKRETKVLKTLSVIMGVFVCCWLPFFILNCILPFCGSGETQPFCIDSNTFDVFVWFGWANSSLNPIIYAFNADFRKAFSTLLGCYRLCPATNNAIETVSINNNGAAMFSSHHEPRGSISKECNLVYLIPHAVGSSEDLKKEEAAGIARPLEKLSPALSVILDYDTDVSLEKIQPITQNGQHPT
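Tetracycline-induced HEK293 T-REx cells with force-coupled D1 receptor were loaded with a no-wash calcium dye. Compound was added after a 10 s baseline and read kinetically for 180 s; EC80 dopamine was then added and calcium flux followed another 180 s.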
D1 potentiator – potentiators of human D1 dopamine receptor; HEK293 TREx D1 cells, calcium flux, dopamine EC20 potentiation; potentiation, % at 10 µM; AID 504651; 360,000 tested, 0.036% active; P21728; in the data active means potentiation above about 30%
DRD3 antagonist – blocks the human D3 dopamine receptor; max response, negative = inhibition, %; D3R cells, DiscoveRx beta-arrestin luminescence, antagonist mode; hits give low values; 360,000 tested, 2.5% active; in the data active means max response below about -50%; inconclusive means no clear call, values can overlap the other calls
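Cells plated overnight at 1500 cells/well, then exposed to library compounds with dopamine controls for 90 minutes at 37 degrees C. DiscoveRx reagent added for 30–60 minutes at room temperature; luminescence read, quantitative HTS format.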
D3 ag – D3 dopamine receptor (human) agonism | D3R DiscoveRx beta-arrestin cells, luminescence, 90 min | max activation, % | 410,000 tested, 0.58% active; in the data active means max activation above about 30%
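Agonist-mode cell screen: cells plated at 1500/well and incubated overnight at 37 °C, then exposed to library compounds for 90 min at 37 °C. Detection reagent was added for 30–60 min at room temperature, and luminescence was read.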
D1 agonist – agonists of human D1 dopamine receptor | activation, % at 2 µM | HEK293 T-REx D1 cells, calcium flux, agonist mode | 360,000 tested, 1% active | AID 504660 | P21728; in the data active means activation above about 30%
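Agonism was scored from calcium flux recorded over 180 s (1 read/s) after pintool compound addition, following a 10-cycle baseline. Cells were inducible force-coupled HEK293 TREx D1, plated overnight at 30 C and loaded with no-wash calcium dye.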
Of the large screens only hits and unclear results are named; the others gave an inactive call; ! = not confirmed by another sample.

N#CC1(CCCN2CCCCC2)c2ccccc2CCc2ccccc21	DRD3 antagonist -93.0 (no result: D1 antag, D1 potentiator, D1 agonist)
O=C1C2CCCN2C(=O)N1CCN1CCN(CCO)CC1 (centres undefined)	none
COc1ccccc1N1CCN(C(=O)C2CCN(S(=O)(=O)Cc3ccccc3)CC2)CC1	none (no result: DRD3 antagonist)
C=CCNCCOCCOc1ccc(Cl)cc1C(C)(C)C	DRD3 antagonist -58
Cc1cccc(N2C(=O)CN=C2Nc2nc(C)cc(C)n2)c1	D1 antag -32
Cc1cccc(-c2nc3c4ccccc4nc(N4CCN(c5cccc(Cl)c5)CC4)n3n2)c1	none (no result: DRD3 antagonist)
Clc1ccc(-c2ccc(CNCc3ccccn3)o2)cc1	DRD3 antagonist -69
Cc1cccc2[nH]c3c(N4CCC5(CC4)OCCO5)ncnc3c12	none
C[C@]12CCC(O)CC1CCC1C2CC[C@]2(C)C(c3cc(C(F)(F)F)n[nH]3)CCC12 (some centres undefined)	D1 agonist 43.0
COc1ccc(CNC(=O)CSCc2cnn(-c3ccccc3)c2-n2cccc2)cc1OC	D1 antag -33.6, D1 agonist 43.3 (no result: DRD3 antagonist)
Cc1nn(C)c(C)c1N1C(=O)c2cccc3c(N)ccc(c23)C1=O	D1 agonist 356
CC(C)(C)NC[C@H](O)COc1nsnc1N1CCOCC1	DRD3 antagonist -54!
Cc1ccc(NC(=O)CN(C)S(=O)(=O)c2cccc3nsnc23)cc1	none
CCOC(=O)C1CCN(C(=O)CSc2cc(=O)n(CC)c3ccccc23)CC1	DRD3 antagonist -79
Cc1ccc(NC(=O)CSc2n[nH]c(N)n2)cc1S(=O)(=O)N1CCOCC1	D1 antag -64
CCN1C(=O)[C@H]2[C@@H](c3ccc(-c4ccccc4)c(OC)c3)N[C@@](CC(C)C)(C(=O)OC)[C@H]2C1=O	DRD3 antagonist -51.2 (no result: D1 antag, D1 potentiator, D1 agonist)
CCN(CC)Cc1c(NC(=O)c2ccc(OC)cc2)sc2c1CCCC2	none (no result: DRD3 antagonist)
CCC1Oc2ccc(C)cc2N(CC(=O)NCCN2CCCCCC2)C1=O (centres undefined)	DRD3 antagonist inconclusive
CCCN1C2CCCC1CC(NC(=O)c1ccc(F)cc1)C2 (centres undefined)	none
O=C(CCC(=O)Nc1ccc(F)cc1)N/N=C/c1cc([N+](=O)[O-])ccc1O	DRD3 antagonist -70
Cn1c(=O)c2c(ncn2CC(=O)Nc2cccc(Cl)c2Cl)n(C)c1=O	none (no result: DRD3 antagonist)
CC(C)C(=O)Nc1c(C(=O)N2CCN(c3ncccn3)CC2)oc2ccccc12	D1 antag -34
O=C(NCCCN1CCN(c2ccc(F)cc2)CC1)c1sc2ncccc2c1-n1cccc1	D1 antag -37 (no result: DRD3 antagonist)
COC(=O)c1c(C)oc2ccc(N(C(=O)c3ccncc3)S(=O)(=O)c3ccc(Br)cc3)cc12	D1 antag -37 (no result: DRD3 antagonist)
COc1cc(NC(=S)NC(=O)CCc2ccccc2)cc(OC)c1	DRD3 antagonist -52
CC(=O)c1c(C)[nH]c(C(=O)COC(=O)c2ccc(Cl)nc2)c1C	D1 antag -41
N#Cc1ccc(NC(=O)COc2ccc(-n3cnnn3)cc2)cc1	none (no result: D1 antag, D1 potentiator, D1 agonist)
CC(=O)Cn1ncc(N2CCCCC2)c(Cl)c1=O	none
CCOC(=O)c1cccc(NS(=O)(=O)c2c(C)nc3sc(C)cn3c2=O)c1	none (no result: DRD3 antagonist)
Cc1cc(C(=O)OCC(=O)Nc2sc3c(c2C#N)CCC(C)C3)c2ccccc2n1 (centres undefined)	none
Cc1ccc(Cl)cc1N1CCN(C(=O)Cn2ncc3c4ccccc4n(C)c3c2=O)CC1	D1 antag -33 (no result: DRD3 antagonist)
COc1ccc(Nc2nc(N)c([N+](=O)[O-])c(N3CCCC3)n2)cc1	none
COc1ccc2cc1Oc1ccc(cc1)C[C@H]1c3c(cc4c(c3Oc3cc5c(cc3OC)CCN(C)[C@@H]5C2)OCO4)CCN1C	D1 antag -37
COCCNC(=O)CSc1nc2cc3c(cc2c(=O)n1CCCCCC(=O)NCCc1ccc(OC)c(OC)c1)OCO3	none (no result: DRD3 antagonist)
OC(COCC1COc2ccccc2O1)CN1CCN(c2ccccn2)CC1 (centres undefined)	D3 ag 75.1!
O=C(CCN1C(=O)C2C3C=CC(C4CC34)C2C1=O)Oc1ccc(Br)cc1 (centres undefined)	D1 antag -62
COc1ccc(C(CNC(=O)COc2ccc(Cl)c(C)c2)N2CCOCC2)cc1 (centres undefined)	none (no result: DRD3 antagonist)
COC(=O)c1c(C)oc2ccc(N(C(=O)Oc3ccccc3)S(=O)(=O)c3ccc(C(C)(C)C)cc3)cc12	none (no result: DRD3 antagonist)
Cc1cccc(CN2CCN(C(c3ccccc3)c3ccc(Cl)cc3)CC2)c1 (centres undefined)	DRD3 antagonist -106.8
COc1ccc(OC)c(S(=O)(=O)N(C)CC(=O)Nc2ccccc2OC)c1	D1 antag -82
COc1ccccc1C1CC(c2ccccc2)=NN1S(=O)(=O)c1ccccc1 (centres undefined)	D1 antag -34
CN1C(=O)C(C)(C)c2cc(S(=O)(=O)N3CCN(c4ccccc4)CC3)ccc21	D1 antag -39.8
Cc1cc(C)c2c(CC(=O)Nc3ccccc3C(F)(F)F)coc2c1	none (no result: DRD3 antagonist)
O=C(CSC1=Nc2ccccc2C2=NC(Cc3ccccc3)C(=O)N12)Nc1cccc(Cl)c1 (centres undefined)	none (no result: DRD3 antagonist)
CCN1CCN(CC(=O)N/N=C/c2cc(Br)cs2)CC1	DRD3 antagonist -53
Cc1cc(N/C(=N/S(=O)(=O)c2cc(F)ccc2F)c2ccccc2)n(-c2ccccc2)n1	D1 antag -35.9
Cc1ccccc1OCc1nc2c3cnn(-c4cccc(F)c4)c3ncn2n1	none (no result: DRD3 antagonist)
COc1ccc(CCNC(=O)Cn2c(=O)cc(C(F)(F)F)c3c(C)nn(C)c32)cc1OC	none (no result: DRD3 antagonist)
Cc1n[nH]c(C)c1CCCCOc1ccccc1[N+](=O)[O-]	D1 antag -33
CCN1C(=O)[C@H]2[C@@H](c3ccc(-c4ccc(OC)cc4)c(OC)c3)N[C@@](C)(C(=O)OC)[C@H]2C1=O	none
COCCNC(=O)CN1C(=O)COc2ccc(S(=O)(=O)N3CCCC3)cc21	none (no result: DRD3 antagonist)
COC(=O)c1cccc(NC(=O)Nc2ccc(Cl)cc2Cl)c1	D1 antag -42.9
Cc1ccc2c(c1)c(=O)c(C(=O)c1ccc3c(c1)OCO3)cn2Cc1cccc(F)c1	D1 antag -66 (no result: DRD3 antagonist)
O=C(NCc1cccnc1)Nc1cccc(Cl)c1Cl	D1 antag -30.1
COc1ccc(CCn2c(=O)c3cccnc3n(Cc3ccc([N+](=O)[O-])cc3)c2=O)cc1OC	D1 antag -46.2
CCOc1ccc(C(C)C)cc1S(=O)(=O)Nc1cccc(-c2ccc(N3CCOCC3)nn2)c1	none (no result: DRD3 antagonist)
Cc1ccc(-c2c(C#N)c(N)nc3c2CCCCC3)o1	D1 antag -48
CCOC(=O)C1=C(C)NC(C)=C(C(=O)OCC)C1c1ccc(O)cc1	D1 antag -36
COc1cc(CNC(=O)c2ccc3c(c2)N(C)C(=O)C2CCCCN32)cc(OC)c1OC (centres undefined)	none (no result: DRD3 antagonist)
Cc1ccc(NC(=O)CN2C(=O)CCc3cc(S(=O)(=O)N4CCOCC4)ccc32)c(C)c1	none (no result: DRD3 antagonist)
Cc1cccc(OCC(=O)Nc2ccncc2)c1C	none
CN(C/C=C/c1ccccc1[N+](=O)[O-])Cc1ccccc1	DRD3 antagonist -80
O=C(CN1CCCN(S(=O)(=O)c2ccc(Br)cc2)CC1)Nc1cccc(C(F)(F)F)c1	none (no result: DRD3 antagonist)
